Screening data deposited in PubChem by National Center for Advancing Translational Sciences (NCATS).
Most compounds without a hit are left out; they make up all but 4.8% or so of the library.
DRD3 antagonist: qHTS of D3 Dopamine Receptor Antagonist: qHTS; D3R cells, DiscoveRx beta-arrestin luminescence, antagonist mode; stronger effect = lower value; AID 652054, 2013; D(3) dopamine receptor (Homo sapiens), P35462; actives 2.5% (n = 360,000); max response, negative = inhibition, %; in the data active = max response below about -50%; inconclusive = no clear call, values can overlap the other calls; note: % is set by controls: 0 for no effect and ±100 for the full control effect
Target sequence (P35462 whole entry, looked up): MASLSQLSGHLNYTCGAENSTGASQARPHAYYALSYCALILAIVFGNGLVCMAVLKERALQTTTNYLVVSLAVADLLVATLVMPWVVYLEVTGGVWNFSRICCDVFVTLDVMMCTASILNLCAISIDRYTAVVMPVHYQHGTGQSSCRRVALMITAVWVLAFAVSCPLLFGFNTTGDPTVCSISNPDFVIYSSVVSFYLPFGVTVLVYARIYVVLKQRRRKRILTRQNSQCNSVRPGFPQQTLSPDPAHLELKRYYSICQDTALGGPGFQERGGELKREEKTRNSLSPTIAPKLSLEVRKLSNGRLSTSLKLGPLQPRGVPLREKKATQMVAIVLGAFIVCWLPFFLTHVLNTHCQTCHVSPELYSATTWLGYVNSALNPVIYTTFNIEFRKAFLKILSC
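Cells plated overnight at 1500 cells/well, then exposed to library compounds with dopamine controls for 90 minutes at 37 degrees C. DiscoveRx reagent added for 30–60 minutes at room temperature; luminescence read, quantitative HTS format.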
DRD3 agonist: qHTS of D3 Dopamine Receptor Agonist: qHTS; D3R DiscoveRx beta-arrestin cells, luminescence, 90 min; actives 0.58% (n = 410,000); max activation, %; AID 652048, 2013; D(3) dopamine receptor (Homo sapiens), P35462; in the data active = max activation above about 30%; note: 0% is about no effect
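Cells at 1500/well, incubated overnight, then treated with pinned compounds (dopamine as control) for 90 min at 37 degrees C. DiscoveRx reagent added for 30 - 60 minutes at room temperature; luminescence read.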
S2 tox: Viability Counterscreen for Primary qHTS for Inhibitors of ATXN expression; S2 cells (HEK-293 line with an ATXN2-luciferase reporter) viability, CellTiter-Fluor protease fluorescence, 24 h; Potency, µM (titrated, usually from 56.7 µM), most hits filed as cytotoxic; actives 0.49% (n = 400,000); AID 651635, 2014; note: potency is the fitted concentration of half-maximal effect; nearly all actives have a fitted effect of over 40% in size
ATXN2 expr inh: Primary qHTS for Inhibitors of ATXN expression. HEK-293 ATXN2-luciferase reporter, luminescence, 24 h. Potency, µM (highest dose often 57 µM), without a hit: top-dose activity change, negative = inhibition, usual class: inhibitors. actives 0.72% (n = 360,000); note: potency is the fitted concentration of half-maximal effect; % is set by controls: 0 for no effect and ±100 for the full control effect; nearly all actives have a fitted effect of over 55% in size
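qHTS (up to 57 uM final) was run with 24 h compound exposure of reporter cells at 37 °C. Each well was multiplexed: SteadyGlo luminescence measured ATXN2-luciferase expression after a fluorogenic Gly-Phe-AFC viability readout (25 uM final).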
HepG2 tox-1: qHTS for Inhibitors of TGF-b: Cytotox Counterscreen | HepG2 CAGA-GFP viability, ATP luminescence, 18 h | Potency, µM (titrated, usually from 46.1 µM), for the others: at the highest dose activity change, negative = cytotoxicity, most hits filed as cytotoxic | actives 0.76% (n = 410,000); note: potency is the fitted concentration of half-maximal effect
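CellTiter-Glo luminescence gave cytotoxicity after 18 hours at 37 degrees C. The cells were HepG2 CAGA-GFP in 1% FBS DMEM, stimulated with 500 pg/mL TGF-beta after compound addition. %Activity was normalised to no-cell wells (complete cell-killing) and DMSO (no toxicity), and curves were fitted and classified.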
TGFb SMAD3 inh: qHTS for Inhibitors of TGF-b. HepG2 CAGA-GFP TGF-b/SMAD3 reporter, GFP fluorescence, 18 h; TGF-beta stimulated, 500 pg/mL final. Potency, µM (doses to about 46.1 µM), inactives show at the highest dose activity, negative = inhibition, usual class: inhibitors. actives 1.2% (n = 410,000). AID 588855, 2011; note: potency is the fitted concentration of half-maximal effect; % is set by controls: 0 for no effect and ±100 for the full control effect; nearly all actives have a fitted effect of over 65% in size
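Cell-based qHTS in HEPG2 carrying a CAGA-GFP Smad reporter; compounds added before 500 pg/mL final TGF-beta, 18 h incubation at 37 degrees C, GFP fluorescence quantified per cell by imaging cytometry.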
TGFb CAGA inh: qHTS for Inhibitors of TGF-b: Confirmation of Cherry Picks | shares compounds with TGFb SMAD3 inh | HepG2 CAGA-GFP TGF-b reporter, GFP fluorescence, 18 h; cells stimulated with TGF-beta, 500 pg/mL | Potency, µM (highest dose often 46.1 µM), inactives show at the top dose activity, negative = inhibition, usual class: inhibitors | actives 63% (n = 1,600) | AID 720534, 2013; note: potency is the fitted concentration of half-maximal effect; % is set by controls: 0 for no effect and ±100 for the full control effect; nearly all actives have a fitted effect of over 65% in size
HepG2 tox-2: qHTS for Inhibitors of TGF-b: Cytotox Counterscreen for Cherry Picks. shares compounds with TGFb SMAD3 inh. HepG2 CAGA-GFP viability, ATP luminescence, 18 h; cells stimulated with TGF-beta, 500 pg/mL. Potency, µM (top dose mostly 46.1 µM), for the others: at the highest dose activity, negative = cytotoxicity, hits mostly inhibitors. actives 27% (n = 1,600); note: potency is the fitted concentration of half-maximal effect; % is set by controls: 0 for no effect and ±100 for the full control effect; nearly all actives have a fitted effect of over 70% in size
TGFb CCL64 inh: qHTS for Inhibitors of TGF-b: CCL64 Cells Orthogonal Assay for Cherry Picks | shares compounds with TGFb SMAD3 inh | CCL64 CAGA-GFP reporter, TGF-b stimulated, GFP fluorescence, 18 h | Potency, µM (series often up to 46.1 µM), without a hit: at the top dose activity, negative = inhibition, hits mostly inhibitors | actives 41% (n = 1,600); note: potency is the fitted concentration of half-maximal effect; nearly all actives have a fitted effect of over 65% in size
TGFb COP inh: qHTS for Inhibitors of TGF-b: Hit Validation in HepG2 Cells using COP promoter. Potency, µM (highest dose often 46.1 µM), for inactives: at the highest dose activity, negative = inhibition, hits mostly inhibitors. HepG2 COP-GFP TGF-b reporter, GFP fluorescence, 18 h; cells stimulated by added recombinant TGF-beta. shares compounds with TGFb SMAD3 inh. actives 3% (n = 1,600). AID 720537, 2013; note: potency is the fitted concentration of half-maximal effect; nearly all actives have a fitted effect of over 70% in size
Numbers without * were called inactive; i = inactive; ? = inconclusive; nt = not tested or not shown. Unless noted, calls come from the whole dose curve; as a rule, active = well fitted curve in the direction sought with a large enough effect; inconclusive = small, poorly fitted or top-dose-only effect, or another doubt; inactive = no such curve, though single readings can be large; an effect the other way counts as inactive or inconclusive.

SMILES	DRD3 antagonist	DRD3 agonist	S2 tox	ATXN2 expr inh	HepG2 tox-1	TGFb SMAD3 inh	TGFb CAGA inh	HepG2 tox-2	TGFb CCL64 inh	TGFb COP inh
Cc1cnc(SCC2CCCO2)nc1C1CCCN(Cc2cc3c(cc2Cl)OCO3)C1 (configuration not stated)	nt	nt	i	nt	nt	nt	nt	nt	nt	nt
O=C(c1ccc(CSc2nc3ccncc3[nH]2)cc1)N1CCN(c2cccc(Cl)c2)CC1	14	4	?	?	-45%	7.9µM*	16µM*	?	?	12%
CC(=O)c1ccccc1-c1ccc2c(c1)CC(CNC(=O)c1cc(C)on1)O2 (configuration not stated)	nt	nt	i	nt	nt	nt	nt	nt	nt	nt
CC(C)(C)CN1CCN(Cc2nc(-c3ccc(F)cc3)cs2)CC1CCO (configuration not stated)	25	8	i	-20%	1%	?	?	?	-10%	-6%
COc1cccc(NC(=O)CNC(=O)Cn2c(C)cc3ccccc3c2=O)c1	nt	8	i	-8%	-1%	26%	nt	nt	nt	nt
O=C1N[C@@H](Cc2ccccc2)COC(=O)[C@@H](Cc2ccc(F)cc2)CC/C=C/C[C@@H]1CC(=O)N(CCO)Cc1ccccc1	0	-8	?	?	5%	22µM*	16µM*	-27%	23µM*	28%
c1ccc(-c2cc3nc(NCC4CC4)nc(NCC4CCCCC4)c3s2)cc1	0	-1	14µM*	?	18µM*	10µM*	23µM*	7.3µM*	5.2µM*	-36%
O=C(Nc1nc2ccccc2n1CCOc1ccccc1Cl)c1ccccc1	nt	-4	i	44%	-11%	-2%	nt	nt	nt	nt
CCOc1ccc(C(CN2CCOCC2)C(C)=O)cc1OC (configuration not stated)	-27	-10	i	?	-102%	2.5µM*	?	16µM*	16µM*	?
COc1cc(OC)cc(C(=O)N[C@H](C(=O)OCc2cc(=O)oc3cc(C)ccc23)C(C)C)c1	0	3	?	-6%	-1%	?	?	-5%	-12%	12%
Cc1ccc(N2CCN(C(=O)C3CCN(c4ncnc5c4nc4n5CCCCC4)CC3)CC2)c(C)c1	nt	10	nt	nt	-7%	-16%	nt	nt	nt	nt
CCOc1cc(/C=N/Nc2nc3ccccc3[nH]2)cc(Br)c1OCC(=O)N(C)C	1	-12	?	?	18%	8.9µM*	12µM*	?	?	20%
Cc1ccc(OCCNC(=O)/C=C/c2ccc([N+](=O)[O-])cc2)cc1C	-12	0	i	-7%	0%	?	-23%	-2%	-9%	2%
O=C(NCCCCCCNC(=O)c1ccccc1O)c1ccccc1O	6	10	i	-20%	-35%	8.9µM*	?	?	?	11%
Cn1c(SCc2ccccc2)nc(C(F)(F)F)cc1=O	6	-4	i	7%	-2%	-3%	nt	nt	nt	nt
NCCc1nc2cccnc2n1-c1ccccc1	nt	4	i	9%	7%	-30%	nt	nt	nt	nt
CCN(CC(=O)NCCc1ccc(F)cc1)Cc1nc2ccccc2c(=O)[nH]1	-8	-2	i	nt	-34%	-7%	nt	nt	nt	nt
COc1nc(Nc2nc3ccccc3c(=O)[nH]2)nc2ccc(C)cc12	29	-4	?	50%	-3%	5.6µM*	4.1µM*	4.1µM*	1.5µM*	29%
CCOC(=O)c1c(-c2ccc(C)cc2C)csc1NC(=O)c1ccccc1Cl	nt	-14	i	5%	-1%	3%	nt	nt	nt	nt
CCCn1nc2cc(C(=O)NCCc3cccs3)ccc2c1OCC	8	-8	i	49%	-12%	?	-26%	-5%	-22%	-11%
CCS(=O)(=O)N1CCCc2cc(C(=O)Nc3cc([N+](=O)[O-])ccc3C)ccc21	nt	4	?	?	-13%	-9%	nt	nt	nt	nt
COc1cc(/C=C2\COC/C(=C\c3cc(OC)c(OC)c(OC)c3)C2=O)cc(OC)c1OC	-63*	-12	?	3.2µM*	3.5µM*	0.63µM*	1.3µM*	1.3µM*	1.3µM*	52%
COc1cc(C=CC(=O)c2ccccc2)cc(OC)c1OC	-24	-13	i	?	-93%	10µM*	18µM*	?	16µM*	36%
CC(C)OCCCn1c(=O)c2ccccc2n2c(-c3ccccc3)nnc12	nt	-5	i	3%	3%	2%	nt	nt	nt	nt
O=C(Nc1ccc(N2CCN(C(=O)c3ccccc3)CC2)cc1)c1ccc([N+](=O)[O-])o1	-56*	-16	?	nt	13µM*	5.6µM*	7.3µM*	23µM*	?	-21%
CC(C)CC(COCc1cccc(Cl)c1)N1CCN(C(=O)c2ccc(C(F)(F)F)cc2)CCC1=O (configuration not stated)	25	7	nt	-4%	-27%	10µM*	18µM*	-11%	?	-1%
O=C(CCCCCCC(=O)Nc1cccnc1)NO	nt	nt	nt	348%	nt	nt	nt	nt	nt	nt
CN(C)c1ccc(CNC(=O)c2cc3ccccn3n2)cc1	nt	-8	i	31%	-8%	0%	nt	nt	nt	nt
